This excerpt belongs to a sample that is enriched for hits.
KDM5B inh: KDM5B demethylase inhibition; Potency, µM (doses to about 57.7 µM), actives largely listed as inhibitors; AID 1347165; 220,000 tested, 2.6% active; KDM5B demethylase, FDH-coupled NADH fluorescence (FDH is formaldehyde dehydrogenase); active means well fitted inhibition curve with a large enough effect; further: nearly all actives have a fitted effect of over 70% in size
Target sequence (Q9UGL1 whole entry, looked up): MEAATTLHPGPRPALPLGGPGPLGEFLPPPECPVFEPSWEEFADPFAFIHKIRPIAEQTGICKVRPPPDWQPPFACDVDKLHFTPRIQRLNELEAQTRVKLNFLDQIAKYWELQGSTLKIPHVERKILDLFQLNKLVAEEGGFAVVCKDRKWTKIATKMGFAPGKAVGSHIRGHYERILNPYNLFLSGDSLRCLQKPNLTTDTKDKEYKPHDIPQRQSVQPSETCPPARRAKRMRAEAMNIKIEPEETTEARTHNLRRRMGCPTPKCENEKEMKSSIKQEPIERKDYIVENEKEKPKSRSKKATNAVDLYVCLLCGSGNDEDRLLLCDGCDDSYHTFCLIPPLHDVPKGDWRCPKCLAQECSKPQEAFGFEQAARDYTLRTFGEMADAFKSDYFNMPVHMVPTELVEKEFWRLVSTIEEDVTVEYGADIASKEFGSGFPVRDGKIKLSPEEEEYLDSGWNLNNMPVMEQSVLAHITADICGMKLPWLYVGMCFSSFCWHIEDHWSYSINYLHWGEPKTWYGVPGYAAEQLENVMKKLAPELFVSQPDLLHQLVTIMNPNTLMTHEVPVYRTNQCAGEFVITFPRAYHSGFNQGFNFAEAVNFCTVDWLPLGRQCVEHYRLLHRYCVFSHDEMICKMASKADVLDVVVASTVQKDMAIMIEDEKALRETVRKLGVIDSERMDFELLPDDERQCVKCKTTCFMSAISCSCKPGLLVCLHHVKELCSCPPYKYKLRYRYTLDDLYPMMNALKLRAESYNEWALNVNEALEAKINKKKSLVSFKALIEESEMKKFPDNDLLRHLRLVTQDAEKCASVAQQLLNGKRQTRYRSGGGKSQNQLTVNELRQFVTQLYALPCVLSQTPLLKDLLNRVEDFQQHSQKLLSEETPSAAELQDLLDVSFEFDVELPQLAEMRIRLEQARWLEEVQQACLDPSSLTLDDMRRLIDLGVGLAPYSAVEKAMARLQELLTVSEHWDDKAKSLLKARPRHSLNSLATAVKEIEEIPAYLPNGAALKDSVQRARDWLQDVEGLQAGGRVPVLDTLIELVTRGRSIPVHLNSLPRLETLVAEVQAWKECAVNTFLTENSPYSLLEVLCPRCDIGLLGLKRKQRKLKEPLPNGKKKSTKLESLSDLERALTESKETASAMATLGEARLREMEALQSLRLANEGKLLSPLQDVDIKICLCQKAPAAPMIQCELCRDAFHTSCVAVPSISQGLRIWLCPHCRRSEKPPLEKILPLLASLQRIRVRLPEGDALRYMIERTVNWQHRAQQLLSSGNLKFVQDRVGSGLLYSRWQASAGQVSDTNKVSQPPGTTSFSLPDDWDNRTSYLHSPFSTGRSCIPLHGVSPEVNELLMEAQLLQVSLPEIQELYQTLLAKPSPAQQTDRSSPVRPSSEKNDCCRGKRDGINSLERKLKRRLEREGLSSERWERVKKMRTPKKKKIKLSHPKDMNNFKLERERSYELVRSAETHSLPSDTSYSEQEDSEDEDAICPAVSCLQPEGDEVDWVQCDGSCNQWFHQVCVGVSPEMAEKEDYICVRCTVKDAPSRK
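KDM5BΔAP (200 nM final) in 50 mM HEPES pH 7.5, 0.01% Tween-20 was preincubated 10 min at RT with compound over a concentration range. Substrate mix (H3K4me3 12.5 µM, α-KG 25 µM, Fe²⁺, ascorbate, NAD⁺, FDH) was added, and NADH fluorescence change over 30 min gave dose-response curves.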
A number is an active result; . = inactive.

SMILES	KDM5B inh
COc1ccc(OC)c(CNC(=O)c2noc(-c3ccc(C)cc3)n2)c1	.
COc1ccc(OC)c(NC(=O)COc2cccc(C)c2C)c1	.
CN(C)Cc1ccc(-c2cc3c(ccn3Cc3ccncc3)c(N3CCOCC3)n2)cc1	40µM
COC(=O)c1ccc(Oc2c(C)oc3cc(OCc4ccccc4)ccc3c2=O)cc1	.
O=C(NCc1cccnc1)c1ccc2ccccc2n1	.
COCCn1c(CNC(=O)c2ccc(C)cc2)nc2cccnc21	.
Cc1ccc(C(=O)N2CCN(c3nnc4cccc(C)n34)CC2)cc1F	28µM
O=C(c1ccc(Cl)cc1)N1CC2(CCCN(Cc3cccnc3)C2)Cc2ccccc21 (stereo not given)	.
COc1cccc(Nc2ccc3c(n2)C(C)(C(=O)NCc2ccco2)CN(C)C3)c1 (stereo not given)	28µM
COc1ccc(Cl)cc1-c1ccc2c(c1)C(=O)N1CCN(C(=O)CN)C[C@H]1C(=O)N2	35.5µM
C/C(=C\C(=O)O)C(=O)Nc1cccc(C(F)(F)F)c1	.
O=C(NCc1ccc(F)cc1)c1noc(-c2ccc(F)cc2)n1	.
O=C(c1nc(-c2ccc(F)cc2)c2cnccn12)N1CCN(c2ncccn2)CC1	25µM
CC1C(c2ccc(F)cc2)=[N+]([O-])C(C)(c2ccc(Br)cc2)N1O (stereo not given)	.
CN(C)C[C@@H]1CN(Cc2ccccc2)C[C@H]1NC(=O)c1ccnn1C	.
COc1ccc(-c2nc(C3CC3)nc3c2CCN([S+](=O)([O-])c2cccc(OC)c2)CC3)cc1	.
CCCCn1nc(C(=O)N2CCCSc3ccccc32)c2ccccc2c1=O	.
Cc1cc(C[C@@H]2COC[C@@H]2NC(=O)Cc2c(C)[nH]c3ccccc23)on1	.
Cc1noc(-c2nc(Cc3ccc(F)cc3)no2)n1	.
CN1CC(=O)N(C2CCNCC2)Cc2c(NCC(C)(C)C)ncnc21	.
CCCNc1c(NC(=O)Nc2ccc(C)c(Cl)c2)c(=O)oc2ccccc12	.
N#Cc1c(N)sc2c1CCCCC2	.
Cc1ccc(-c2nnc3ccc(N4CCN(Cc5ccccc5)CC4)nn23)nc1	35µM
COc1ccccc1CNc1nc2c(S(=O)(=O)c3ccccc3)nnn2c2ccc(Cl)cc12	.
Cc1noc(C)c1C1CCCN1C(=O)c1cc(-c2ccco2)on1 (stereo not given)	.
SMILES	KDM5B inh
COc1ccc(OC)c2[nH]c(C(=O)N[C@@H](C)C(=O)N3CCN(Cc4ccccc4)CC3)cc12	.
CCNc1ncc(C(=O)N2CCN(CCCCOC)CC2)cn1	25µM
CS(=O)(=O)N1CCC(CC(=O)N2CCCC2)C1 (stereo not given)	.
Cc1cc(C)c(CNC(=O)c2cc(-c3ccnn3C)cc3c2OCCN3C(C)C)c(=O)[nH]1	35µM
N#CCCN(CCC#N)C(=O)c1cccs1	.
O=C1Nc2ccc(-c3ccc4c(c3)OCO4)cc2C(=O)N2CCN(C(=O)c3cccnc3)C[C@H]12	.
Cn1c(=O)n(Cc2ccccc2F)c(=O)c2c1ncn2Cc1ccccc1	.
Cn1ccc2c(C(=O)NCc3cccnc3)nc(-c3cccc4cc[nH]c34)cc21	35µM
CCOc1cc(/C=C2/NC(=O)NC2=O)cc(I)c1OCC(=O)OC	.
CCOC(=O)c1ccccc1NC(=O)c1c(F)cccc1F	.
CCCn1c(=O)[nH]c(=O)c2c1nc(-c1ccc(Cl)cc1)n2CCOC	.
O=C(NCc1cccnc1)c1nc(-c2ccc(F)cc2)c2ccccn12	28µM
COc1ccc(OC(C)c2nc(-c3ccc(Br)cc3)no2)cc1 (stereo not given)	.
COCc1ncc(C)n1CCNC(=O)c1ccc(C)[nH]c1=O	22µM
O=C(C1CCN(S(=O)(=O)c2ccccc2)CC1)N1CCCC1c1ccc2c(c1)OCCCO2 (stereo not given)	.
CCOc1ccccc1CN1C[C@@H](NC(=O)COC)C[C@H]1CO	.
Fc1ccccc1-c1nc(-c2ccc(Br)cc2)no1	.
CN1CCC(N2CC[C@H](c3nc4ccccc4[nH]3)C2)CC1	.
CS(=O)(=O)NCC1CCCN(C(=O)c2cnc3ccccc3n2)C1 (stereo not given)	.
COc1cc(/C=C/C(=O)c2ccc(Br)cc2)cc(OC)c1	.
NC(=O)CO[C@@H]1CO[C@H]2[C@@H]1OC[C@@H]2NC(=O)NCc1ccccc1	.
CN(CC(O)COc1cccc(CNCCc2ccc(F)cc2)c1)C1CCCCC1 (stereo not given)	.
O=C(NCC1(COc2cccnc2)C[C@@H](O)[C@@H](O)C1)c1ccc(F)cc1 (stereo not given in full)	.
Cc1ccc2c(C(=O)N3CCCCCC3)cc(NC(=O)C3CCC3)cc2n1	32µM
Cc1cc(C(=O)NCC#Cc2cccc(C(F)(F)F)c2)c2ccccc2n1	.
SMILES	KDM5B inh
COC(=O)c1cccc2c1-c1ccccc1/C2=N\O	.
O=C1c2cnc(-c3ccc(F)cc3)nc2OCCN1Cc1ccc(F)cc1F	.
C#CCNC(=O)c1cc(-c2ccc([S+](C)(=O)[O-])cc2)nc2c1cnn2C	31.6µM
CCN(Cc1cc2cc(C)ccc2[nH]c1=O)C(=O)c1ccc(C)cc1	.
COc1ccc(CNC(=O)N2CCN(S(=O)(=O)c3cc(F)ccc3F)CC2)cn1	.
O=C(CC(Sc1n[nH]c(-c2ccc(F)cc2)n1)c1ccc(F)cc1)NCc1cccnc1 (stereo not given)	.
COCC(C)NC(=O)CCc1ncc(-c2ccc(C)c(C)c2)o1 (stereo not given)	.
O=C(c1cc(C2CC2)[nH]n1)N1CC(F)(F)C[C@H]1c1nc(C2CC2)no1	.
O=C(O)CCCC1OC(CCCC(=O)O)OC(CCCC(=O)O)O1 (stereo not given)	.
COc1cc(C(C)=O)ccc1SCC(=O)O	.
Cc1cccc(C(=O)NC(Nc2ccc(C)cc2C)C(Cl)(Cl)Cl)c1 (stereo not given)	.
CCOC(=O)CSc1nc2c(c(=O)[nH]c(=O)n2C)n1Cc1cccc(C)c1	.
O=C(Cc1c[nH]c2ccccc12)Nc1ccccc1Cl	.
CC(CCc1ccccc1)NC(=O)Cn1ccn2nc3c(c2c1=O)CCCC3 (stereo not given)	20µM
CCOc1ccccc1CNC(=O)c1cc(NC(C)=O)cc2nc(C)ccc12	14µM
COc1cc(-c2nc(-c3c(C)noc3C)cc3[nH]c(C)cc23)ccn1	32µM
O=C(COc1ncnc2sc3c(c12)CCC3)N1CCCc2ccccc21	.
COc1ccc(-c2cc3c(cn2)CN(Cc2ccncc2)CCN3)cc1	35µM
Cc1ccc(-c2nnc3ccc(NCc4cccs4)nn23)nc1	.
Cc1ccc(-c2nccc(N3CCC(O)C3)n2)c(C)c1 (stereo not given)	.
Cc1cc(C)c(CNC(=O)c2nc(-c3ccc(F)cc3)cc3c2ccn3C(C)C)c(=O)[nH]1	.
CC(C)(C)c1ccc(C2CC2C(=O)NN)cc1 (stereo not given)	.
COc1ccc(-c2cc(C(=O)NCCc3ccc(Cl)cc3)[nH]n2)cc1	.
Cc1cc(C)n(CC(=O)N[C@@H]2CN(Cc3cccnc3)C[C@H]2CN(C)C)n1	.
CCOc1cccc(CNCC2CCCO2)c1 (stereo not given)	.
O=C(CCc1c[nH]c2ccccc12)NCC(=O)N1CCCCCCNC(=O)CC1c1ccccc1 (stereo not given)	.
COc1ccc(OCc2nc(C)c(CCO)c(=O)n2CC(=O)Nc2ccc(C)c(C)c2)cc1	.
O=C(c1ccc2[nH]ccc2c1)N1CCC2(CC1)N=C(c1ccc(Br)cc1)NO2	.
CCc1cc(=O)oc2c(C)c(OCC(=O)c3ccc(OC)cc3)ccc12	.
